Data on 40 molecules can be found in PubChem BioAssay (NCATS).

Inconclusive results are not listed. A number with no mark means an inactive call. Calls of active or inactive are those of the source. The call rests on the fitted dose curve; in most records, active means well fitted activation curve with a large enough effect; inconclusive means small, poorly fitted or top-dose-only effect; inactive means flat fitted curve, though single readings scatter.
Potency means the concentration at half of the fitted maximal effect.

The target of the assay is D(1A) dopamine receptor (Homo sapiens) (UniProt P21728). Kind of assay: HTS Assay for Allosteric Agonists of the Human D1 Dopamine Receptor: Primary Screen for Agonists (AID 488981). On activation: 0% is about no effect. To be noted: Inducible HEK293 T-REx D1 cells, calcium-flux fluorescence, 180 s kinetic; series mostly up to 41.8 µM; activation: at the top concentration. An excerpt: Dopamine receptors (DARs) are involved in the etiology and/or therapy of a number of neuropsychiatric and endocrine disorders. For instance, all receptor-based antiparkinsonian drugs work via stimulating the […] DAR subtype whereas all FDA-approved antipsychotic agents are antagonists of this receptor. […] There are three different types of allosteric modulators that we are seeking, two of which will stimulate or augment receptor signaling, allosteric agonists and potentiators, while the third, allosteric antagonists, will attenuate receptor signaling. The present primary screening assay measures compound agonism by tracking calcium flux in a […], inducible Hek293 Trex D1 cell line.
Chain of D(1A) dopamine receptor (Homo sapiens) (P21728 whole entry, looked up): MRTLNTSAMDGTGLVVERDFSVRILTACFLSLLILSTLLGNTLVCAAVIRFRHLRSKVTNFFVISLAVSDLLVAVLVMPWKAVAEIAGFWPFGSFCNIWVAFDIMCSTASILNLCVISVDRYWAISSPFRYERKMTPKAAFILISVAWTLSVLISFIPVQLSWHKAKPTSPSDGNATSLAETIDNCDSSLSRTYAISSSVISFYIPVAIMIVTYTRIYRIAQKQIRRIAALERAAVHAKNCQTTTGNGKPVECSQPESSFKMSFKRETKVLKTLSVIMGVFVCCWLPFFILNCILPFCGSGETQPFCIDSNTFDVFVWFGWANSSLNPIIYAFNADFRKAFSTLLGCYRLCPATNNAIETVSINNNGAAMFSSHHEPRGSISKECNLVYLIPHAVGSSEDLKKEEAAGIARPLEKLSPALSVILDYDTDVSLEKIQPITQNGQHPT
Freshly passaged cells are plated in 1536 well black, clear bottom plates at a density of 4000 cells/well in 3 ul of complete media containing 1x tetracycline inducer. After an overnight incubation at 30 C in 5% CO2, cells are loaded with 2 ul of the no wash Calcium Assay Kit (ABD Bioquest) and incubated at room temperature for 30 to 90 minutes. A 10 cycle (1 second/cycle) baseline measurement is taken and then the FDSS online 1536 pintool delivers 23 nl of compound library (as well as dopamine controls) to the plate. The plate is measured for kinetically at 1 cycle/sec for 180 seconds and is considered to be the agonist portion of the assay (eg, compounds which activate a positive calcium response during this portion are flagged as potential agonists). Following the 180 second read, 1 ul of an EC20 of dopamine is delivered by an onboard pipette head. Measurements are taken kinetically for an additional 180 seconds.
For `Clc1cc(I)cc(Cl)c1NC1=NCCN1`, the “activation” value is 10.8%.

`CC(C)(O)[C@@H]1C2OC(=O)[C@@H]1[C@]1(O)C[C@H]3O[C@]34C(=O)O[C@H]2[C@]14C` (tested in a mixture with another compound): the “activation” value was 0%.

On to `COc1ccc2c(c1)C13CCCCC1C(C2)N(C)CC3` (stereo not given), for which the “activation” value is 7.3%.

As for `COc1ccc2[nH]c3c(c2c1)CCNC3`, the “activation” value was 2.01%.

`C[C@@H]1O[C@H](C[N+](C)(C)C)CS1`: the “activation” value is 21.9%.

Regarding `CC(Cc1ccc(OCC(=O)O)cc1)NCC(O)c1cccc(Cl)c1` (stereo not given), the “activation” value was 0.423%.

Turning to `O=C(O)c1cc[c]([Hg][Cl])cc1`, the “activation” value was -0.159%.

`CN1CCc2cccc(Cl)c2CC1`: the “activation” value is 1.37%.

Consider `CC12NC(Cc3ccccc31)c1ccccc12` (stereo not given), for which the “activation” value was 6.82%.

For `CCCN(CCC)[C@H]1CCc2c(F)ccc(O)c2C1`, the “activation” value is 1.22%.

For the molecule `C[Se]C[C@H](N)C(=O)O`, the “activation” value was -0.899%.

Turning to `c1ccc2c(N3CCNCC3)cccc2c1`, the “activation” value was 22.1%.

For the molecule `C=CCN1CC[C@]23c4c5ccc(O)c4O[C@H]2/C(=N/NC(=O)c2ccccc2)CC[C@@]3(O)[C@H]1C5`, the “activation” value is 0%.

For `C=CCN1CCc2cccc3c2[C@H]1Cc1ccc(O)c(O)c1-3`, the Potency was 794 nM (active).

As for `C=CCN1CCC23c4c5ccc(O)c4O[C@H]2C(=O)CC[C@@]3(O)C1C5` (stereo not given in full), the “activation” value is -0.899%.

With `CN(C(=O)Cc1ccc(Cl)c(Cl)c1)C(CN1CCCC1)c1cccc(OCC(=O)O)c1` (stereo not given), the “activation” value was -0.74%.

On to `C[C@@H]1O[C@@H](O[C@H]2C[C@@H](O)[C@]3(CO)[C@@H]4C(CC[C@]3(O)C2)[C@@]2(O)CC[C@H]([C@@H]3COC(=O)C3)[C@@]2(C)C[C@H]4O)[C@H](O)[C@H](O)[C@H]1O` (stereo not given in full), for which the “activation” value was -0.793%.

`CC(=O)c1c(O)c(C)c(O)c(Cc2c(O)c3c(c(C(=O)/C=C/c4ccccc4)c2O)OC(C)(C)C=C3)c1O`: the “activation” value was -0.159%.

As for `C[N+]1(C)CCN(c2ccccc2)CC1`, the “activation” value was 0.317%.

Regarding `COc1ccc2c(c1)c(CCN1CCOCC1)c(C)n2C(=O)c1cccc(Cl)c1Cl`, the “activation” value is 5.08%.

`O=C1CC[C@@]2(O)C3Cc4ccc(O)c5c4C2(CCN3CC2CC2)[C@H]1O5` (stereo not given in full): the “activation” value was 0.793%.

For `CP(=O)(O)C1=CCNCC1`, the “activation” value is -0.264%.

Regarding `NNC(=O)c1ccc(O)cc1`, the “activation” value is -0.423%.

For the molecule `CCN1C[C@@]2(COC)C3[C@@H](OC)C4[C@@H]1C3([C@@H]1C[C@]3(O)[C@H](OC(=O)c5ccccc5)[C@@H]1[C@]4(OC(C)=O)[C@@H](O)[C@@H]3OC)[C@H](OC)C[C@H]2O`, the “activation” value was -0.159%.

As for `CCCCCCCCCCCCCC(=O)O[C@@H]1[C@@H](C)[C@@]2(O)[C@@H](C=C(CO)C[C@@]3(O)C(=O)C(C)=C[C@@H]23)C2C(C)(C)[C@@]21OC(C)=O` (stereo not given in full), the “activation” value was 6.35%.

Regarding `Oc1ccc2c3c1O[C@H]1c4oc5ccccc5c4C[C@@]4(O)C(C2)N(CC2CC2)CCC314` (stereo not given in full), the “activation” value is 5.13%.

For the molecule `CCCn1c(=O)c2[nH]c(C3CCCC3)nc2n(CCCOC(=O)c2ccc(S(=O)(=O)F)cc2)c1=O`, the “activation” value was 0.529%.

Take `CCCN(CCC)C1Cc2cc(OC)c(OC)cc2C1`: the “activation” value was -0.264%.

Regarding `NCCCP(=O)(O)O`, the “activation” value was 0.952%.

Turning to `O=[N+]([O-])c1ccc2nc(N3CCNCC3)ccc2c1`, the “activation” value was 25.2%.

As to `CCCN1CCc2cc(O)cc3c2[C@H]1Cc1ccc(O)c(O)c1-3`, the “activation” value was 15.7%.

In the case of `CCCN1CCC[C@@H](c2cccc(O)c2)C1`, the “activation” value is 3.44%.

In the case of `NC(N)=NOCC[C@H](N)C(=O)O`, the “activation” value was -0.317%.

Turning to `N[C@@]1(C(=O)O)CC[C@@H](C(=O)O)C1`, the “activation” value was -0.211%.

Take `CCCC[N+]1(C)C2CC(OC(=O)[C@H](CO)c3ccccc3)CC1C1OC12` (stereo not given in full): the “activation” value was 0.0529%.

On to `COc1ccc2[nH]cc(CCN)c2c1`, for which the “activation” value was 1.53%.

As to `Oc1ccc2c3c1O[C@H]1c4[nH]c5ccccc5c4C[C@@]4(O)C(C2)N(CC2CC2)CCC314` (stereo not given in full), the “activation” value is 3.65%.

`NCCc1ccc(S(=O)(=O)F)cc1`: the “activation” value is 5.76%.

For `N[C@@H](CCl)C(=O)O`, the “activation” value was -0.0529%.

For the molecule `Nc1ccc(CCN2CCN(c3cccc(C(F)(F)F)c3)CC2)cc1`, the “activation” value is 28.8%.
